This is an account of results in PubChem BioAssay (EPA / NIEHS).

The structures appear in SMILES notation. Results filed as inconclusive are left out. Activity calls are given as the source filed them. The calls were made as follows: active = hit-call score of the fitted dose curve at least 0.9, where 1 is the maximum; inconclusive = response in the unintended direction; inactive = score below 0.9.

This assay in a line: ATG_M_19_TRANS: Attagene TRANS-FACTORIAL HepG2 Assay for M19 Transcription Factor (Internal Marker) (AID 2282974). Particulars: HepG2 Attagene TRANS-FACTORIAL M19 internal marker reporter. Here is the method:
ATG_TRANS is a cell-based, multiplexed-readout assay that uses HepG2, a human liver cell line, with measurements taken at 24 hours after chemical dosing in a 24-well plate.ATG_M_19_TRANS is one of 30 assay component(s) measured or calculated from the ATG_TRANS assay. It is designed to make measurements of mRNA induction, a form of inducible reporter, as detected with fluorescence intensity signals by Reverse transcription polymerase chain reaction (RT-PCR) and Capillary electrophoresis technology.Data from the assay component ATG_M_19_TRANS was analyzed into 1 assay endpoint. This assay endpoint, ATG_M_19_TRANS, was analyzed in the positive analysis fitting direction relative to DMSO as the negative control and baseline of activity. Using a type of inducible reporter, measures of mRNA for gain-of-signal activity can be used to understand the background control at the transcription factor-level as they relate to the gene . Furthermore, this assay endpoint can be referred to as a secondary readout, because this assay has produced multiple assay endpoints where this one serves a background control function. To generalize the intended target to other relatable targets, this assay endpoint is annotated to the background measurement intended target family, where the subfamily is internal marker.
Human liver HepG2 cells are transiently transfected with multiple reporter transcription units (MRTUs) in 6-well plates using FuGene 6 reagent (Roche; 3 ml FuGene/1 mg DNA). The MRTU constructs are regulated by a cis-regulating element (promoter). […] A major difference between the CIS and TRANS system is that in CIS activities of endogenous TFs are measured, whereas the TRANS assay evaluates changes in activities of exogenous, chimeric NR-Gal4 proteins. […] At the end of 24 hour incubation, total RNA was isolated using TriZol reagent (Invitrogen). The isolated RNA is then reverse-transcribed using oligo(dT) primer and Mo-MLV reverse transcriptase (Invitrogen) with DNAse I (Ambion) treatment for 30 min. The one-tenth of the produced cDNA was amplified by PCR using Taq DNA polymerase (Invitrogen) and two reporter sequence-specific primers. The PCR products were fluorescently labeled by primer extension with 6-arboxyfluorescein (6-FAM) 5'-labeled reporter sequence-specific primer (2 min at 95 C, 20 s at 68 C and 10 min at 72 C) and these products were digested with 5U of HpaI (New England Biolabs) for 2h at 37 C. The fragments were purified using Qiaquick PCR columns (Qiagen), analyzed on an ABI 3130xL genetic analyzer (Applied Biosystems) with peak positions identified by using a set of X-rhodamine (ROX)-labeled MapMarker1000 molecular weight standards (BioVentures). The raw capillary electrophoresis data was processed using Attagraph software (Attagene).
For the compound `OCCCC(F)(F)C(F)(F)C(F)(F)F`, the outcome was inactive.

Consider `FC(F)(F)C(F)(F)C(F)(F)C(F)(F)C(F)(F)C(F)(F)C(F)(F)I`, for which the result was inactive.

Consider `Nc1ccc(S(=O)(=O)Nc2nccs2)cc1`, for which the compound was called inactive.

For `FC(F)(F)C(F)(F)C(F)(F)C(F)(F)C(F)(F)C(F)(F)C(F)(F)C(F)(F)F`, the result was inactive.

Take `O=C(C=Cc1ccccc1)OCC=Cc1ccccc1`: the call was inactive.

On to `[Co]`, for which the call was inactive.

Take `O=C(O)C(F)(OC(F)(F)C(F)(OC(F)(F)C(F)(OC(F)(F)C(F)(F)C(F)(F)F)C(F)(F)F)C(F)(F)F)C(F)(F)F` (stereo not given): the call was inactive.

In the case of `O=C(O)C(F)(F)C(F)(F)C(F)(F)F`, the outcome was inactive.

As to `FC(F)(F)C(F)(F)C(F)(F)C(F)(F)C(F)(F)C(F)(F)CC1CO1` (stereo not given), the call was inactive.

Regarding `OCC(F)(F)C(F)(F)C(F)(F)F`, the result was inactive.

`CCN(CC)c1ccc2c(C)cc(=O)oc2c1`: the outcome was inactive.

Turning to `CC(C)(C)c1ccc(OC2CCCCC2O)cc1` (stereo not given), the result was inactive.

For the compound `O=S(=O)(O)C(F)(F)C(F)(F)C(F)(F)C(F)(F)C(F)(F)C(F)(F)C(F)(F)F`, the result was inactive.

`CCCCOc1ccc(N)cc1`: the result was inactive.

As to `FC(F)(I)C(F)(F)C(F)(F)C(F)(F)I`, the outcome was inactive.

Turning to `CNC(=S)NC`, the compound was classed as inactive.

As to `OCC(F)(F)C(F)(F)C(F)(F)C(F)F`, the outcome was inactive.

Turning to `CC(C)(C)C(=O)CC(=O)C(F)(F)C(F)(F)C(F)(F)F`, the compound was classed as inactive.

As to `C=C(C)C(=O)OCC(F)(F)C(F)(F)C(F)(F)F`, the compound was called inactive.

`OCC(F)(F)C(F)(F)C(F)(F)C(F)(F)C(F)(F)C(F)(F)F`: the compound was classed as inactive.

As to `O=C(O)C(F)(F)C(F)(F)C(F)(F)C(F)(F)F`, the compound was classed as inactive.

Regarding `CCCCCCOC(=O)c1ccccc1`, the compound was classed as inactive.

For `C1COCCN1`, the outcome was inactive.

For the compound `O=C(O)C(F)(F)C(F)(F)C(F)(F)C(F)(F)C(F)(F)C(F)(F)C(F)(F)C(F)(F)Cl`, the result was inactive.

On to `CCc1ccc(C(c2ccc(CC)cc2)C(Cl)Cl)cc1`, for which the compound was called inactive.

For the compound `CC(C)c1ccccc1N`, the compound was called inactive.

As to `O=S(=O)(OCC(F)F)C(F)(F)F`, the compound was classed as inactive.

Consider `CCC(=O)OCCc1ccccc1`, for which the compound was called inactive.

Take `OC[C@@H](O)[C@@H](O)[C@H](O)[C@@H](O)CO`: the call was inactive.

As to `N=C(N)C(F)(F)C(F)(F)C(F)(F)C(F)(F)C(F)(F)C(F)(F)C(F)(F)F`, the compound was called inactive.

As to `Nc1cc(Cl)c(N)c(Cl)c1`, the call was inactive.

In the case of `CC(Cc1ccc(O)c(O)c1)C(C)Cc1ccc(O)c(O)c1` (stereo not given), the compound was called inactive.

On to `C=C(C)C(=O)OCCC(F)(F)C(F)(F)C(F)(F)C(F)(F)C(F)(C(F)(F)F)C(F)(F)F`, for which the result was inactive.

Take `C=C(C)C(=O)OCC(F)(F)C(F)(F)C(F)(F)C(F)(F)C(F)(F)C(F)(F)C(F)(F)F`: the compound was called inactive.

Turning to `FC(F)(F)C(F)(F)C(F)(F)C(F)(F)C(F)(F)CCI`, the outcome was inactive.

For the compound `FC(F)(F)C(F)(F)C(F)(F)C(F)(F)C(F)(F)C(F)(F)C(F)(F)Br`, the call was inactive.

Consider `C(=C(c1ccccc1)c1ccccc1)c1ccccc1`, for which the result was inactive.

As for `CCCCC(CC)COP(=O)(O)OCC(CC)CCCC` (stereo not given), the compound was called inactive.

`OCC(F)(F)C(F)(F)C(F)(F)C(F)(F)C(F)(F)C(F)F`: the call was inactive.

On to `FC(F)(F)C(F)(F)C(F)(F)C(F)(F)C(F)(F)C(F)(F)C(F)(F)C(F)(F)CCS`, for which the call was inactive.
